# The panel holds about 83,000 compounds, 20% with a hit somewhere; the sample as a whole holds those more often.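 Treatment: one concentration, 48 hours, 96-well format. Scoring: percent growth, with anything below 10 considered active.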 Active and inactive are the calls of the source.
# Test system: MDA-MB-468 breast
# Assay: NCI-60 one-dose screen, 48 h (100 = growth as untreated, 0 = no growth, -100 = all killed)
# Settings: 10 µM unless noted
row,Compound,growth
1,CC(C)C[C@H](NC(=O)[C@H](Cc1ccccc1)n1ccc(N2CCCCC2)cc1=O)B(O)O,-24.1% (active)
2,CC(C)C1=C(O)C2=C(C(=O)C1=O)[C@@]1(C)CCCC(C)(C)[C@@H]1CC2,73.1% (inactive)
3,CCCCCCCCOc1ccc(/C=N/Nc2cc(C)nc3ccc(Br)cc23)cc1,90% (inactive)
4,NS(=O)(=O)c1ccc(-n2ncc(NC(=O)Nc3ccc(S(=O)(=O)Nc4nccs4)cc3)c2-c2ccccc2)cc1,102% (inactive)
5,COc1cccc(/C=C/C(=O)c2cc3c(N)c(C(=O)Nc4ccccc4)sc3nc2C)c1,15.3% (inactive)
6,CN1C(=O)N(C)C2Nn3c(s/c(=C\c4ccc(C(F)(F)F)cc4)c3=O)=NC21 (stereo not drawn),98.5% (inactive)
7,Cc1cc(=O)n2n1-c1ccc(Cl)cc1NC(=O)C2,101% (inactive)
8,C#C[C@H](O)/C=C/CCCCCCC#C[C@H](O)CC[C@@H](O)C#CCCCCCC/C=C/[C@@H](O)C#C,97.6% (inactive)
9,CC(=O)c1c([Si](C)(C)C)c2cc(C#N)ccn2c1C(=O)c1ccc(Br)cc1,79.9% (inactive)
10,O=C1C=C(O)c2ccccc2C1=O.[Ag],99% (inactive)
11,CCN(CC)c1ccc2c(cc1=O)[C@@H](NC(C)=O)CCc1cc(OC)c(OC)c(OC)c1-2,36.9% (inactive)
12,C#CCN(C)CCCOc1ccc(NCc2ccc(/C=C/C(=O)NO)cc2)cc1Cl,-47.6% (active)
13,Clc1ccc(C2=NN(c3ccc(Cl)cc3)C(c3cccc(Nc4ccnc5cc(Cl)ccc45)c3)C2)cc1 (stereo not drawn),78.2% (inactive)
